CBX7 inh – blocks human CBX7 binding to H3K27me3 peptide | O95931 | AID 1224903 | 1.1% of 66,000 active | AlphaScreen His6-CBX7 / biotin-H3K27me3 peptide binding; active compounds read low | normalised signal (fraction of DMSO) (test concentration not listed); in the data active means normalised signal below about 0.5
Target sequence (O95931 whole entry, looked up): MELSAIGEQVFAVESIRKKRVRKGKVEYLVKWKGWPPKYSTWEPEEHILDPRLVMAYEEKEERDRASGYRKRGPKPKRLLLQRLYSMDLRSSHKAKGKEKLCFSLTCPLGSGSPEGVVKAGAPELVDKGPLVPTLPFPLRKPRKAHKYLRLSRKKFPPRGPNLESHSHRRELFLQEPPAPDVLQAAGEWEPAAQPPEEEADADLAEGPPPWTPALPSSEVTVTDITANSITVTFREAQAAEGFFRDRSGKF
* = called active by the depositor; ! = not active in a repeat. Shown is part of a subset that was picked to be rich in hits.

Cc1ccc(C(=O)Nc2ccccc2)cc1S(=O)(=O)N1CCOCC1 was read as CBX7 inh 1.
Screening CC1CCN(S(=O)(=O)c2ccc(C(=O)Nc3nc(-c4ccccn4)cs3)cc2)CC1 returned CBX7 inh 0.96.
For COc1ccc(CN2C(=O)c3cccnc3C2O)cc1 (stereo unspecified) the results were CBX7 inh 0.01*.
COc1ccc(CNC(=O)C2C3C(=O)N(Cc4ccccc4)CC34C=CC2(C)O4)cc1 (stereo unspecified) was read as CBX7 inh 1.1.
For COc1ccc(-c2nn(C)c3sc(C(=O)NC4CCCCC4)cc23)cc1OC the results were CBX7 inh 0.97.
Screening O=C(Nc1ccccc1)c1cnn(-c2ccccc2)c1C1CCNCC1 returned CBX7 inh 1.
COc1ccccc1NC(=O)c1c(NCc2cccnc2)sc2c1CCCC2 was read as CBX7 inh 0.64.
For CCOC(=O)c1cc(-c2ccccc2)n(CCC(=O)Nc2cc(Cl)ccc2OC)c1C the results were CBX7 inh 0.98.
For COc1ccc(-c2csc(Nc3ccc4c(c3)OCO4)n2)cc1Br the results were CBX7 inh 0.33*!.
`Cc1cccc(CCNS(=O)(=O)c2ccc3c(c2)CCC(=O)N3)c1` gave CBX7 inh 0.95.
Screening CCOc1ccc2nc(N3CCCC(C(=O)N4CCN(Cc5ccccc5)CC4)C3)sc2c1 (stereo unspecified) returned CBX7 inh 0.72.
CC(=O)Nc1ccccc1NC(=O)c1c(-c2ccccc2Cl)noc1C was read as CBX7 inh 1.
COc1cc(NS(=O)(=O)c2ccc(NC(=O)c3c(OC)cccc3OC)cc2)nc(OC)n1 was read as CBX7 inh 1.1.
For CCc1ccc2oc(-c3cccc(NC(=O)c4ncn[nH]4)c3)nc2c1 the results were CBX7 inh 0.013*.
Screening CN(c1ccccc1)S(=O)(=O)c1ccc(C(=O)Nc2nnc(-c3cccs3)o2)cc1 returned CBX7 inh 0.98.
For COc1ccccc1-c1nnc(NC(=O)c2ccc(S(=O)(=O)N3CCC(C)CC3)cc2)o1 the results were CBX7 inh 0.85.
For Cc1ccc2cc(CCNC(=O)C(C)Oc3ccccc3)c(=O)[nH]c2c1C (stereo unspecified) the results were CBX7 inh 0.97.
For O=C(CC(Sc1cccc2cccnc12)c1ccc(OC(F)F)cc1)c1ccco1 (stereo unspecified) the results were CBX7 inh 0.0051*.
`Cc1ccc(NC(=O)c2cnn(-c3ccc(C)c(C)c3)c2C2CCNCC2)c(Cl)c1` gave CBX7 inh 0.89.
COc1cccc(C(=O)NC(C)C(c2cccs2)N2CCN(c3ccccc3OC)CC2)c1 (stereo unspecified) was read as CBX7 inh 0.91.
Screening Cc1ccc(-c2nnc(SCC(=O)N3CCCCC3C)o2)cc1 (stereo unspecified) returned CBX7 inh 0.95.
For O=S(=O)(c1ccc(Cl)cc1)c1nc(-c2ccccc2F)oc1N1CCCCCC1 the results were CBX7 inh 0.69.
Screening c1ccc(-c2csc(Nc3cccc4ccccc34)n2)cc1 returned CBX7 inh 0.82.
Screening COc1ccccc1CNc1ccc2c(c1)ncn2-c1ccccc1OC returned CBX7 inh 0.59.
For C=CCSc1nnc(Cc2cc(=O)[nH]c(=O)[nH]2)n1-c1cccc(C)c1 the results were CBX7 inh 1.1.
For COc1ccc(CN2C(=O)c3cccnc3C2Nc2ccc(OC)c(Cl)c2)cc1 (stereo unspecified) the results were CBX7 inh 0.16*.
Screening O=C(Nc1ncc(Cc2ccccc2Cl)s1)c1cccc2ccccc12 returned CBX7 inh 0.9.
COc1ccccc1N1CCN(c2ncnc3ccccc23)CC1 was read as CBX7 inh 1.
Screening Cc1c(C(=O)c2ccccc2)c2cc(O)ccc2n1-c1cccc(Br)c1 returned CBX7 inh 0.9.
